Laboratory results published in the supplement of paper PMC3724861.
The sample as a whole holds a higher share of hits than the screen did. How many sequences the whole screen found active is unknown. A number with no mark means an inactive call.

test system: T1, Caupolican (Caup) homeodomain DNA-binding domain; assay: PBM E-score (8-mer, recovered from the published 9-mer minima) (E-score (dimensionless, -0.5 to 0.5)); Drosophila protein; higher = stronger relative binding preference, active = 0.31 or more
T1 sequence: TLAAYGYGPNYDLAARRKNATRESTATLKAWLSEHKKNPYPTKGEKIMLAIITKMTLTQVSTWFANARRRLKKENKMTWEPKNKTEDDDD
Procedure, shortened: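 An enrichment score, with higher meaning stronger, expresses relative binding preference for each short DNA word. The protein used was Caup's homeodomain DNA-binding domain (residues 214-303), produced by in vitro transcription and translation and tested at 100 nM on custom-designed protein binding microarrays. The 8-mer values were recovered from published 9-mer scores, each equal to the lower of its two constituent 8-mer scores.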

In order of rising “PBM E-score” value:
1. GGCAGAGA  -0.188
2. GCTCCAGC  -0.186
3. GGGCTTTA  -0.186
4. AGCTCATC  -0.167
5. ACCGGCGA  -0.156
6. GGAGGCAC  -0.154
7. CTCCCGAA  -0.138
8. AAAACTCC  -0.138
9. ATTGGGCG  -0.135
10. CAGGGATC  -0.124
11. GCCTATCA  -0.108
12. CGAGCTCA  -0.105
13. ATCGACGG  -0.105
14. GCCCTAAC  -0.104
15. CTCTTTTC  -0.1
16. AAAGGTGC  -0.0982
17. AACTCGGG  -0.0964
18. CTTGAAGA  -0.0903
19. CATCTAAG  -0.0746
20. ATCGTGGA  -0.0656
21. GCAAGTCC  -0.0418
22. AAGCGCGA  -0.033
23. CCTCACAA  -0.0288
24. GTCGCCAA  -0.0201
25. GTCGTGGA  -0.0165
26. CCTCTGTC  -0.0145
27. AGGTAACC  -0.0119
28. CGATCAAA  -0.00998
29. CTGGTAAG  -0.00689
30. CGGTCTTA  -0.00157
31. GGAATGAA  0.00414
32. GTAGAGGA  0.00507
33. AGTCGAAA  0.0145
34. ATATGACC  0.021
35. AGCCATAA  0.0213
36. CAACCGTA  0.0275
37. GCGTAGTA  0.0285
38. GATAGATC  0.0307
39. CTATTGAA  0.0499
40. AGGTAACT  0.0502
41. ACGTAACG  0.0522
42. TGAGCAAA  0.0543
43. CTGTAGTC  0.0608
44. GTTCGCGA  0.066
45. ACTGAGCA  0.0738
46. GAGCTGTA  0.079
47. GCAACTAC  0.0804
48. CAACGTGA  0.0867
49. GAGTAGTA  0.0893
50. CACGCAAA  0.0933
51. GTATGAGA  0.0966
52. GTTAAAGA  0.0986
53. GTTTCAAA  0.0987
54. ACACCAGT  0.101
55. CATCATGA  0.11
56. CTACATTC  0.119
57. ATGTAGGC  0.12
58. TACTGCAA  0.125
59. AGTGATAA  0.126
60. ATCGTGCA  0.127
61. CTGTAAGA  0.138
62. GATCTACA  0.145
63. ATCGTGTG  0.149
64. AAGTAGTC  0.159
65. GCATAATA  0.169
66. CAGTAGTA  0.175
67. CTATTAAC  0.178
68. AAGTAATT  0.18
69. AAGTAGTA  0.186
70. ACATAATC  0.202
71. GGGTAACA  0.216
72. ACATAACC  0.22
73. GCGTAACA  0.221
74. AGACATAC  0.222
75. CTATGACA  0.223
76. GTGTAAGA  0.224
77. AGCGTGTC  0.231
78. CAATAACA  0.238
79. GGATAACA  0.238
80. GTATGATA  0.242
81. CGATAACA  0.244
82. CAAATACA  0.245
83. ACAAGGTG  0.255
84. CTCGTGTC  0.26
85. ATACATTG  0.261
86. ACGTAACA  0.263
87. AGACATAT  0.264
88. ATGTAGTG  0.27
89. CTCGTGTA  0.27
90. ATGTAACC  0.275
91. CGCGTGTA  0.285
92. CTACATAC  0.286
93. CTGTAACA  0.289
94. ACATAACT  0.291
95. ATACATAG  0.292
96. GAATAACA  0.301

For ATACATTC, the “PBM E-score” value was ≥ 0.314 (active).
ATACATAT was tested, and the “PBM E-score” value was 0.344 (active).
In the case of ATACATAA, the “PBM E-score” value is reported as 0.348 (active).
In the case of ATACATAC, the “PBM E-score” value is reported as 0.332 (active).
For ATGTAGTC, the “PBM E-score” value was 0.331 (active).
CTGTAGTA was tested, and the “PBM E-score” value was 0.348 (active).
With ATGTAGTA the “PBM E-score” value was 0.372 (active).
GTGTAGTA was tested, and the “PBM E-score” value was 0.357 (active).
GTCGTGTA was tested, and the “PBM E-score” value was 0.386 (active).
For ATCGTGTA, the “PBM E-score” value was 0.407 (active).
With ATCGTGTC the “PBM E-score” value was 0.336 (active).
AGCGTGTA was tested, and the “PBM E-score” value was 0.355 (active).
For TGATAACA, the “PBM E-score” value was 0.322 (active).
With TAATAACA the “PBM E-score” value was 0.319 (active).
With ATGTAACG the “PBM E-score” value was 0.347 (active).
GTGTAACA was tested, and the “PBM E-score” value was 0.397 (active).
In the case of ATGTAACA, the “PBM E-score” value is reported as 0.429 (active).
In the case of ATGTAAGA, the “PBM E-score” value is reported as 0.332 (active).
For AGGTAACA, the “PBM E-score” value was 0.327 (active).
For ATATGACA, the “PBM E-score” value was 0.336 (active).
GTATGACA was tested, and the “PBM E-score” value was 0.312 (active).
With ACATAATA the “PBM E-score” value was 0.323 (active).
ACATAACA was tested, and the “PBM E-score” value was 0.332 (active).
